Laboratory results published in the supplement of paper PMC12067093, “Discovery and optimisation of a covalent ligand for TRIM25 and its application to targeted protein ubiquitination” (Chemical Science, 2025).
Of roughly 21,000 targets only a part is listed; those with the largest changes were picked by preference.

Compound: CC1Cc2ccccc2N1C(=O)C1CCCN(C1)C(=O)CCl (mixture of isomers) [TRIM25 ligand 11 (diastereomer mixture)]
Test: probe-labelled cysteine peptide fold change vs DMSO (competition) (log2 fold change); higher = less target engagement (more negative = stronger competition)
Conditions: THP-1, incubation time: 4 h
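Also: competitive chemoproteomic profiling in live THP-1 cells with an iodoacetamide desthiobiotin (IA-DTB) probe, comparing probe-labelled peptide intensities in compound-treated cells against DMSO-treated controls.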

Chain of UniProt Q96T88 (Q96T88 whole entry, looked up): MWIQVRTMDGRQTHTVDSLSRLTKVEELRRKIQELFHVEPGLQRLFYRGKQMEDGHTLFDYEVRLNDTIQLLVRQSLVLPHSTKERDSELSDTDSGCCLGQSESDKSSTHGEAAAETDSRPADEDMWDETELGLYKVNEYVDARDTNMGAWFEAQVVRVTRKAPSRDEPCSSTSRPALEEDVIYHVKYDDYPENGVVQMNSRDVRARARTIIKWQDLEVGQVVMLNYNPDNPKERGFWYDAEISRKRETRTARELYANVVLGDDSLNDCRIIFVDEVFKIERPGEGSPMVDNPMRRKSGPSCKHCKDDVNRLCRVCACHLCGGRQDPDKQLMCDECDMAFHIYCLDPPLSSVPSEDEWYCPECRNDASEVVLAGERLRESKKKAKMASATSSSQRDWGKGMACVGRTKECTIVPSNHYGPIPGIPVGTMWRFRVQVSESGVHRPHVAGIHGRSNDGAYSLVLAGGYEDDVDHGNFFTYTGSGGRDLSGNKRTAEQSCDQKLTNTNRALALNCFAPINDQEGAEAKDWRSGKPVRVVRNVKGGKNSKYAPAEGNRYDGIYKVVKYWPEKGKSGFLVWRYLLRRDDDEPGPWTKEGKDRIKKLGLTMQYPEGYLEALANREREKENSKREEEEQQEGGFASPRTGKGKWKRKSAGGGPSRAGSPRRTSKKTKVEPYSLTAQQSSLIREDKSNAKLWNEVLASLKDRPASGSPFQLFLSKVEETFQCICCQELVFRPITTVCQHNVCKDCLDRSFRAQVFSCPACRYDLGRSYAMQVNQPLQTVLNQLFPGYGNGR
Chain of UniProt Q9C0C9 (Q9C0C9 whole entry, looked up): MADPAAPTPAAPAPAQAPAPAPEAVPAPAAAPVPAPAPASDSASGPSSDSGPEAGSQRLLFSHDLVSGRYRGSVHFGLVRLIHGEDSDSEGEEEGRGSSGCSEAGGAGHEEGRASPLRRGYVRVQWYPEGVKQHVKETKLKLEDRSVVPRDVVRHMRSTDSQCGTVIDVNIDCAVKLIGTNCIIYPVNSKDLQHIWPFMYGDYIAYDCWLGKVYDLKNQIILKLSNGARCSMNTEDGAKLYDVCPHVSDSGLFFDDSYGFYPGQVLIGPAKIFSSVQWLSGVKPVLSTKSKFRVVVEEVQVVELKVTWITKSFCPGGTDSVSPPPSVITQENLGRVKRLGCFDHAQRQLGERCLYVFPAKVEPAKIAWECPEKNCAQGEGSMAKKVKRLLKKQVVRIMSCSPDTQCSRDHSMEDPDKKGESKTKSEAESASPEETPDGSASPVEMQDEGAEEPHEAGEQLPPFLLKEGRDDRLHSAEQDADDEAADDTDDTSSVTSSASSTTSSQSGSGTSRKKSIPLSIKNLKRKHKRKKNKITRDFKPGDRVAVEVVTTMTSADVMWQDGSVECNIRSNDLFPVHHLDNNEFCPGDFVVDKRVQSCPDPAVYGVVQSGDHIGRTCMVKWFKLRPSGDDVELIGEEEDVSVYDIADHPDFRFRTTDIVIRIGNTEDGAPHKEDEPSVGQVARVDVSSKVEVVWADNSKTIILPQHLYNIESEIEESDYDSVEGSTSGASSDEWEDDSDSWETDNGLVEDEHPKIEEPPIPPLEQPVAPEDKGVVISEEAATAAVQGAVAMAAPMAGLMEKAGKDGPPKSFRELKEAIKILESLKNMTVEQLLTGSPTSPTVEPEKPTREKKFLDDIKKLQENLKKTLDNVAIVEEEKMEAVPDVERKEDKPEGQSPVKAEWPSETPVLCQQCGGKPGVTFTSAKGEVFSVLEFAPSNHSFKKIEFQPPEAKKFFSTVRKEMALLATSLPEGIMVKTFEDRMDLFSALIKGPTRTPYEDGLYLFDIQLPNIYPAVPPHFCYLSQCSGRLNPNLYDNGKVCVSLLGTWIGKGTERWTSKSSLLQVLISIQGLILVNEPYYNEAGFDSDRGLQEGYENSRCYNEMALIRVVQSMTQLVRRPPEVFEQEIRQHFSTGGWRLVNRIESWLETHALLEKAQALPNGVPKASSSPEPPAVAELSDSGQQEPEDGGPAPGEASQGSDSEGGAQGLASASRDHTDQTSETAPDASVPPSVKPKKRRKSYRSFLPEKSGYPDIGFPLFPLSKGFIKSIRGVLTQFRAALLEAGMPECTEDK
Chain of UniProt Q9NXH9 (Q9NXH9 whole entry, looked up): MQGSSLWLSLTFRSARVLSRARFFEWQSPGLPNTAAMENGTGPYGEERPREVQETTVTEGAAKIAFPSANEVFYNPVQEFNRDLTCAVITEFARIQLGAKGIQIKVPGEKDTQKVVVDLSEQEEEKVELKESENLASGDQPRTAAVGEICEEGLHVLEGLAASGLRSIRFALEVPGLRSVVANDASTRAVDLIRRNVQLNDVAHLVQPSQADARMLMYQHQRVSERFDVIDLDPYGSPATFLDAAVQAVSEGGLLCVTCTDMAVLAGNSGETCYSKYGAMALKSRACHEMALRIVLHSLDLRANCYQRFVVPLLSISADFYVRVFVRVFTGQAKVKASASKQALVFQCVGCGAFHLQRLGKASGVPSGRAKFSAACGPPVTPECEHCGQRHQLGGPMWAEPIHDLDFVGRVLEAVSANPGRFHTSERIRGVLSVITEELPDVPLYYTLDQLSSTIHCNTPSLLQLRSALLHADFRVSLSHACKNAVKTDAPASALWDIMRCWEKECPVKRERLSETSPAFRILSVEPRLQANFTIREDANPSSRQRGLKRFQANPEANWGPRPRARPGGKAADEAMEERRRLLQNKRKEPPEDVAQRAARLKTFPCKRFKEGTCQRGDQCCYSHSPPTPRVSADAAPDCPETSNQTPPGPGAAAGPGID
Chain of UniProt Q8NEZ2 (Q8NEZ2 whole entry): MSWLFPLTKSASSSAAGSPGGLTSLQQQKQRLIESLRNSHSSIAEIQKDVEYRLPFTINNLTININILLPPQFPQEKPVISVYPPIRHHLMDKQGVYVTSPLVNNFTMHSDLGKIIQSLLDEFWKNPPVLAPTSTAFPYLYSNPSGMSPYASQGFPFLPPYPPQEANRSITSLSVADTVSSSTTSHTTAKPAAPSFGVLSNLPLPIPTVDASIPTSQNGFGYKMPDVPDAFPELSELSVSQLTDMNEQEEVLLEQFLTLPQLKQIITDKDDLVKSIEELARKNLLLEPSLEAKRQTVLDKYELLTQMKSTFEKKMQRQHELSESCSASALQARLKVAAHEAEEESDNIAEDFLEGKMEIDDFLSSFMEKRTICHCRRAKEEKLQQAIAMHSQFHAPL
Chain of UniProt Q96CW5 (Q96CW5 whole entry, looked up): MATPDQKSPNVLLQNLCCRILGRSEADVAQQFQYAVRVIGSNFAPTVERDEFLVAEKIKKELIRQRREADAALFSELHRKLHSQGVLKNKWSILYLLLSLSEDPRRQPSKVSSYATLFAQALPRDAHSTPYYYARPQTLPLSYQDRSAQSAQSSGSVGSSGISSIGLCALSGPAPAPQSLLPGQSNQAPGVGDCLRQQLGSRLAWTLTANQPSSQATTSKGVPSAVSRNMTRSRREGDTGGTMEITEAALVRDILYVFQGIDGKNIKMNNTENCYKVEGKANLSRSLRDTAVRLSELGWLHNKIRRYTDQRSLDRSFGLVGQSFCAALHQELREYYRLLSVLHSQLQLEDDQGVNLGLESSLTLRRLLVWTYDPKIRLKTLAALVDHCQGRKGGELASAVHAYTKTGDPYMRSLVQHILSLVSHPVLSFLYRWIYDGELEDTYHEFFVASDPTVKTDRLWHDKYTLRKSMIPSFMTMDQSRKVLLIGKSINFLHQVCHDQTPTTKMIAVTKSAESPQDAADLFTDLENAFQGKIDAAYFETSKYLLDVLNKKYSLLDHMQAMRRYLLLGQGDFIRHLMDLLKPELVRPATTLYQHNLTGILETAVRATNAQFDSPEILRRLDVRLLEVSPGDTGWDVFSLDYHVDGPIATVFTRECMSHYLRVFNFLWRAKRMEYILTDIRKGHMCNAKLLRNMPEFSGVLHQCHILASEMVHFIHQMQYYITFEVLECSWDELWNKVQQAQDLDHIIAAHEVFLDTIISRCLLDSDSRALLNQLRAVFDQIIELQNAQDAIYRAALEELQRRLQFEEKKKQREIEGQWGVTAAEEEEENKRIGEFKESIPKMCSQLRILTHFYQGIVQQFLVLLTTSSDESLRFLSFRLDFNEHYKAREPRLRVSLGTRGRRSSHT
Chain of UniProt O00308 (O00308 whole entry, looked up): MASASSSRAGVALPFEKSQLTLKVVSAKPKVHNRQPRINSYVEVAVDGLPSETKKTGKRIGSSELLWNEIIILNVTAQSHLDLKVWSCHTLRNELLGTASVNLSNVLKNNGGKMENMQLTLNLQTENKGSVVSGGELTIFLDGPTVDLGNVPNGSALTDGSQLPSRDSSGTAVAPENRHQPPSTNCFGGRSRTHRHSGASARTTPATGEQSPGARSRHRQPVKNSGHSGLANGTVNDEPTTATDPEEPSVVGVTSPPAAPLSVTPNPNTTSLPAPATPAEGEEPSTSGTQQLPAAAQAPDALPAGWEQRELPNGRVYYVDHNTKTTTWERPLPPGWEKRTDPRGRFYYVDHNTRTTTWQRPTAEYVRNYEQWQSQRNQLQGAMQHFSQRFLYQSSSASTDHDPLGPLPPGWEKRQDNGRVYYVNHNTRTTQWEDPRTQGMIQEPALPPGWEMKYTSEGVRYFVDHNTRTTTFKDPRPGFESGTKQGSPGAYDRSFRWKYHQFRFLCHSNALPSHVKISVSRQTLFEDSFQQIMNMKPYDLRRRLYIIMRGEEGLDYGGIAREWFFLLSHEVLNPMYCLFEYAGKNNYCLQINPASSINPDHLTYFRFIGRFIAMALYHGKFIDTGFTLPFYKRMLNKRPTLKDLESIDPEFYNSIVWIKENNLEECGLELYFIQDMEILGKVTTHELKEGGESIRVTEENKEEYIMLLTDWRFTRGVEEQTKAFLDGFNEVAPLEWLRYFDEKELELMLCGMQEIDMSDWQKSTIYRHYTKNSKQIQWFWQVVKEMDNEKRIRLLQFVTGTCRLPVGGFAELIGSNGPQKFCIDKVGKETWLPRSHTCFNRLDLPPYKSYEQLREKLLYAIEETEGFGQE

Target	probe-labelled cysteine peptide fold change (10 µM)	probe-labelled cysteine peptide fold change (50 µM)
TUBB1_Q9H4B7_12_MREIVHIQIGQCGNQIGAK (UniProt Q9H4B7)	0.489	0.674
VRK3_Q8IV63_128_TSCSPQK (UniProt Q8IV63)	0.0233	-0.142
TRMT1_Q9NXH9_351_QALVFQCVGCGAFHLQR (UniProt Q9NXH9)	0.147	0.318
TUBA1B_P68363_213_SKLEFSIYPAPQVSTAVVEPYNSILTTHTTLEHSDCAFMVDNEAIYDICRR<|>TUBA4A_P68366_213_SKLEFSIYPAPQVSTAVVEPYNSILTTHTTLEHSDCAFMVDNEAIYDICRR<|>TUBA1A_Q9BQE3_213_SKLEFSIYPAPQVSTAVVEPYNSILTTHTTLEHSDCAFMVDNEAIYDICRR (UniProt Q9BQE3+P68366+P68363)	0.181	-0.0591
UBE2O_Q9C0C9_598_VQSCPDPAVYGVVQSGDHIGR (UniProt Q9C0C9)	-0.0239	-0.0974
UHRF1_Q96T88_497_TAEQSCDQK (UniProt Q96T88)	0.0456	-0.184
URB2_Q14146_1380_LHNVLFSILQCHPK (UniProt Q14146)	0.199	0.859
TYW1B_Q6NUM6_581_ELVDLIPEYEIACEHEHSNCLLIAHR (UniProt Q6NUM6)	0.268	0.256
WDFY4_Q6ZS81_1763_HHQEEVLQAGLCTEGALLLLEMLK (UniProt Q6ZS81)	0.571	0.181
TXNIP_Q9H3M7_49_ILACGVAK (UniProt Q9H3M7)	0.365	0.565
VARS_P26640_1185_CSIHLQLQGLVDPARELGK (UniProt P26640)	-0.114	-0.105
WWP2_O00308_186_HQPPSTNCFGGR (UniProt O00308)	-0.035	-0.168
XPC_Q01831_514_MCSDGEK (UniProt Q01831)	-0.0167	-0.0661
UAP1L1_Q3KQV9_50_AALLAELALLEPEALREHCR (UniProt Q3KQV9)	0.0804	0.0782
XPA_P23025_126+129_EFMDSYLMNHFDLPTCDNCR (UniProt P23025)	0.169	0.182
TTC14_Q96N46_165_DIAHLEITALCPLR (UniProt Q96N46)	0.0661	0.0914
VPS51_Q9UID3_226_AIQDDCQVITAR (UniProt Q9UID3)	-0.0611	0.0255
TTC21B_Q7Z4L5_72_QDVSLCSLLALIYAHK (UniProt Q7Z4L5)	0.155	0.138
TSFM_P43897_149_FQLLVQQVALGTMMHCQTLK (UniProt P43897)	-0.117	-0.0693

Target	probe-labelled cysteine peptide fold change (10 µM)	probe-labelled cysteine peptide fold change (50 µM)
VPS37A_Q8NEZ2_375_TICHCR (UniProt Q8NEZ2)	0.905	0.772
TTC27_Q6P3X3_514_ETPSLYCLLGDVLGDHSCYDK (UniProt Q6P3X3)	-0.201	-0.392
UNK_Q9C0B0_299+308_CNDMQQSGSCPR (UniProt Q9C0B0)	0.0296	-0.132
UBE2Z_Q9H832_243_NYNECIR (UniProt Q9H832)	-0.049	-0.0648
UBE2T_Q9NPD8_86_ICLDVLK (UniProt Q9NPD8)	-0.00663	0.103
WDR47_O94967_322_SLNPALDGLTCGLTSHDK (UniProt O94967)	0.104	-0.116
TXNRD2_Q9NNW7_279_GCAPSR (UniProt Q9NNW7)	0.829	0.386
UBAP1_Q9NZ09_243_ATLDFKPLHKPNGFITLPQLGNCEK (UniProt Q9NZ09)	-0.241	-0.382
TTC37_Q6PGP7_600_DFNCWESLGEAYLSR (UniProt Q6PGP7)	0.0103	-0.0643
TSPYL1_Q9H0U9_375_NQDLICSFFTWFSDHSLPESDK (UniProt Q9H0U9)	0.789	0.39
TXNRD2_Q9NNW7_523_SGLDPTVTGCUG (UniProt Q9NNW7)	-0.465	-2
UGP2_Q16851_123_LNGGLGTSMGCK (UniProt Q16851)	-0.0886	-0.138
TUBGCP3_Q96CW5_388_TLAALVDHCQGRK (UniProt Q96CW5)	-0.158	-0.0586
UACA_Q9BZF9_481_ALALECER (UniProt Q9BZF9)	-0.0367	0.0956
WDR7_Q9Y4E6_326_ELLICPPVTR (UniProt Q9Y4E6)	0.0845	0.185
XPC_Q01831_224_NNICSQPDLHAIGLSIIPAR (UniProt Q01831)	-0.0894	0.0467
TXNRD1_Q16881_339_EYCISSDDLFSLPYCPGK (UniProt Q16881)	0.364	0.552
TUBG1_P23258_316_QTNHCYIAILNIIQGEVDPTQVHK<|>TUBG2_Q9NRH3_316_QTNHCYIAILNIIQGEVDPTQVHK (UniProt Q9NRH3+P23258)	0.00794	-0.013
